The text below walks through data of PubChem BioAssay (EPA / NIEHS).

Molecules are shown by their SMILES. Calls of active or inactive are those of the source. The calls were made as follows: active = hit-call score of the fitted dose curve at least 0.9, where 1 is the maximum; inactive = score below 0.9.

Read-out in the experiment: Glutathione S-Transferase (GSTA2), GSTA2 (gene 2939)
The experiment is described as follows: LTEA_HepaRG_GSTA2: Life Technologies and Expression Analysis (LTEA) Assay for Glutathione S-Transferase (GSTA2) using HepaRG (AID 2283497). Particulars: mRNA level, 48 h; actives raise or lower the signal. In short, it runs like this: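 GSTA2 transcript levels came from Fluidigm TaqMan qRT-PCR normalized to three housekeeping genes, fitted in both directions against DMSO. HepaRG cultures received chemicals for 48 h in serum-free induction medium (0.5% DMSO), 8 half-log concentrations up to 100 uM, duplicate.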
For the compound `CC(C)(C)c1cc(C(C)(C)C)c(O)c(C(C)(C)C)c1`, the outcome was inactive. On the same count and under the same terms, in the case of `Cc1cc(C)c(O)c(C)c1` it was “inactive”; in that of `CCCCC(CC)COC(=O)CCCCC(=O)OCc1ccccc1` (stereo not drawn), “inactive”. On the same count and under the same terms, in the case of `c1ccc2c(c1)ccc1ccccc12` it was “inactive”; in that of `CCCCCCCCOC(=O)CCCCCCCCC(=O)OCCCCCCCC`, “inactive”; in that of `CC(C)(C)c1ccc(O)c(C(C)(C)C)c1`, “inactive”. As to `O=C(OCCOCCOC(=O)c1ccccc1)c1ccccc1`, the compound was called inactive. Take `CCCOc1sc(C(=O)N2CCC(c3cc(CN)ccc3F)CC2)c(C)c1Br`: the result was inactive. On to `CCc1nn(C2CCCCC2)c2cc(C3(C#N)CCC(C(=O)O)CC3)ccc12` (stereo not drawn), for which the half-maximal activity concentration (AC50) was 77.1 µM (active). `COCC(C)OCC(C)O` (stereo not drawn): the compound was classed as inactive. Take `CC(C)(C)CC(C)(C)c1ccc(O)c(-n2nc3ccccc3n2)c1`: the result was inactive. As for `CC(O)CO` (stereo not drawn), the outcome was inactive. For `COc1ccc([N+](=O)[O-])cc1N`, the outcome was inactive. Still for that read-out and setting: in the case of `CCCCCCCCCCCCN1CCCC1=O` it was “inactive”. In the case of `OCCC(F)(F)C(F)(F)C(F)(F)C(F)(F)C(F)(F)C(F)(F)F`, the result was inactive. For the compound `CCCCCCCCCCCCc1ccccc1S(=O)(=O)O`, the AC50 was 80.3 µM (active). Take `OCCC(F)(F)C(F)(F)C(F)(F)C(F)(F)C(F)(F)C(F)(F)C(F)(F)C(F)(F)F`: the call was inactive. As to `CCCCOCCO`, the result was inactive.

With `CCCCCCCCCCCCCCCS(=O)(=O)Oc1ccccc1`, the call was inactive. As to `CC(C)(C)c1cccc(C(C)(C)C)c1O`, the compound was classed as inactive. As for `CCC(=C(c1ccc(O)cc1)c1ccc(OCCN(C)C)cc1)c1ccccc1`, the outcome was inactive. With `CC(C)CCCCCCOC(=O)CCCCC(=O)OCCCCCCC(C)C`, the compound was classed as inactive.

Consider `CN1CCN(c2ccccc2/C=C2\SCCN(c3ccc(Cl)c(Cl)c3)C2=O)CC1`, for which the call was inactive.

For orientation: AC50 means the concentration at which the activity in the assay is half-maximal.
